# Test results published in article PMC5540273 (PLoS ONE, 2017).
# Key:
# Settings in all cases: concentration: 1 μM, replicates: in singlicate; n = 1
# BRSK1 = tested on: BRSK1
# BRSK2 = tested on: BRSK2
# BTK = tested on: BTK
# BUB1 = tested on: BUB1
# CAMK1B = tested on: CAMK1B
# CAMK1D = tested on: CAMK1D
# CAMK1G = tested on: CAMK1G
# CAMK1 = tested on: CAMK1
# CAMK2A = tested on: CAMK2A
# CAMK2B = tested on: CAMK2B
# CAMK2D = tested on: CAMK2D
# CAMK2G = tested on: CAMK2G
# CAMK4 = tested on: CAMK4
# CAMKK1 = tested on: CAMKK1
# CAMKK2 = tested on: CAMKK2
# CASK = tested on: CASK
# CDC2L1 = tested on: T1, CDC2L1
# T1 construct: gene CDK11B
# CDC2L2 = tested on: CDC2L2
# CDC2L5 = tested on: T2, CDC2L5
# T2 construct: gene CDK13
# CDK11 = tested on: T3, CDK11
# T3 construct: gene CDK19
# 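Further: KINOMEscan kinase panel screen.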
Structure (SMILES),%Inh (BRSK1) [%],%Inh (BRSK2) [%],%Inh (BTK) [%],%Inh (BUB1) [%],%Inh (CAMK1B) [%],%Inh (CAMK1D) [%],%Inh (CAMK1G) [%],%Inh (CAMK1) [%],%Inh (CAMK2A) [%],%Inh (CAMK2B) [%],%Inh (CAMK2D) [%],%Inh (CAMK2G) [%],%Inh (CAMK4) [%],%Inh (CAMKK1) [%],%Inh (CAMKK2) [%],%Inh (CASK) [%],%Inh (CDC2L1) [%],%Inh (CDC2L2) [%],%Inh (CDC2L5) [%],%Inh (CDK11) [%]
CSc1nn2c(=O)cc(N3CCOCC3)nc2n1Cc1cccc(Cl)c1Cl [GSK2347225],0,0,0,0,0,8,17,0,0,0,21,25,0,13,23,2,0,9,0,8
NC(=O)c1sc(-n2cnc3ccccc32)cc1OCc1ccccc1F [GSK1024306],5,0,0,20,31,0,0,0,0,0,0,14,0,0,10,49,0,0,0,8
CNc1nccc(-c2c(-c3ccc(F)cc3)ncn2CCCN2CCOCC2)n1 [SB-222516],0,3,0,0,0,0,0,0,8,16,11,16,27,8,14,1,0,0,22,13
Clc1cccc(-c2nc(Nc3ccncc3)c3ccccc3n2)c1 [GW873004],1,23,0,31,0,0,0,0,1,4,0,0,27,11,0,0,0,7,15,2
Cc1cccc(-c2nc(Nc3ccc4[nH]nnc4c3)c3ccccc3n2)n1 [GW867587],0,0,0,13,0,0,0,0,0,8,0,0,0,0,0,4,0,0,0,0
Cn1cc(-c2ccc3c(c2)CCN3C(=O)Cc2cccc(C(F)(F)F)c2)c2c(N)ncnc21 [GSK2606414],12,0,0,6,11,10,0,4,0,0,0,5,0,7,0,75,0,0,0,37
CC(C)N1CCC(n2cnc(-c3ccc(F)cc3)c2-c2ccnc(N)n2)CC1 [SB-223132],0,0,13,15,0,0,0,0,4,0,1,4,0,21,6,0,5,19,0,10
Cl.O=S(=O)(c1cccc(F)c1)c1ccc(Nc2ncnc3cc(Br)sc23)cc1Cl [GSK306886],0,0,0,0,38,10,0,2,0,0,9,0,0,0,20,47,3,20,0,0
COc1ccc(Nc2nccc(N3CCC(NC(=O)Nc4ccc5c(c4)OCO5)C3)n2)cc1 (stereo not drawn) [GSK1379745],0,2,32,33,0,8,4,8,0,1,7,20,0,29,9,5,0,0,0,46
Cl.c1ccc(Cn2ncc3cc(Nc4ncnc5ccccc45)ccc32)cc1 [GW273749],0,0,0,0,13,17,23,28,2,0,31,25,0,3,32,5,0,19,0,4
COc1cc2ncnc(Nc3ccc(OCc4ccccc4Br)c(Cl)c3)c2cc1OC.Cl [GI261590],0,37,0,66,21,0,0,12,0,0,0,14,0,0,0,0,2,18,0,21
Cn1ccc2ncnc(Oc3ccc(NC(=O)Nc4cccnc4)c(Cl)c3)c21,6,0,0,5,0,0,27,21,0,18,19,19,0,20,11,0,9,0,10,0
